The source made the active and inactive calls. Unless noted, the rule behind the calls is not given here.
Tests used:
[1] = HepG2 liver cancer cell viability effects, profiling panel, resazurin fluorescence, 24 h, PK04 Diversity Set (AID 1172); conditions: higher = more signal; note: test concentration not given here
[2] = basal S. cerevisiae growth modulation, no modifier, primary screen, OD600, strain BY4716, 24 h, basal condition (AID 1173); conditions: OD600, 24 h, higher = more signal, called active from +8 up or from −8 down
[3] = MM1S myeloma cell viability, profiling panel, resazurin fluorescence, basal, 24 h, PK04 Diversity Set (AID 1174); conditions: higher = more signal, called active from +8 up or from −8 down;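 note: MM1S multiple myeloma cell line; test concentration not given here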
[4] = biological target: Dihydroorotate dehydrogenase (quinone), mitochondrial (Plasmodium falciparum (isolate 3D7)) (UniProt Q08210); assay: PfDHODH enzyme inhibitors, primary screen, biochemical, C-terminal His tag, absorbance 600 nm (AID 1175); conditions: DCIP absorbance 600 nm, higher = more signal, called active from +8 up or from −8 down;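 note: recombinant parasite enzyme with a five histidine tag at its C terminus; test concentration not given here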
Dihydroorotate dehydrogenase (quinone), mitochondrial (Plasmodium falciparum (isolate 3D7)), sequence (Q08210 whole entry, looked up): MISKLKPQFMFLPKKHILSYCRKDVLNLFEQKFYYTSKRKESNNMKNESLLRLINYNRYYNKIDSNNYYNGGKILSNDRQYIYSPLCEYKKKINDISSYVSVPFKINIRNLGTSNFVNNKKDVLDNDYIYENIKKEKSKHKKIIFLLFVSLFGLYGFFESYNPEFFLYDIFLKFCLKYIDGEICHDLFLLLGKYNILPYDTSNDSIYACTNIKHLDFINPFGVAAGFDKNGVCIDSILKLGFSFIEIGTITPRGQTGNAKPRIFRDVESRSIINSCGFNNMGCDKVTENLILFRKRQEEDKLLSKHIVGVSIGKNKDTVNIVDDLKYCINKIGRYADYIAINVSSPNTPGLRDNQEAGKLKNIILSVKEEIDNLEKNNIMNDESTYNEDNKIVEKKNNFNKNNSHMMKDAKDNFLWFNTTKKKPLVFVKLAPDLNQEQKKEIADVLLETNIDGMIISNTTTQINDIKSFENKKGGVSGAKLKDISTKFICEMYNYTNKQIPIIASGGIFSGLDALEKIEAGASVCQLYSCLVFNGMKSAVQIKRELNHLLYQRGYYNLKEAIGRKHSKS

[5] = P. aeruginosa biofilm formation inhibitors, primary screen, strain PAO1, LB-PBS medium, absorbance 600 nm (AID 1176); note: test concentration not given here; conditions: P. aeruginosa PAO1 growth/biofilm, A600, 12 h; higher = more signal
[6] = S. cerevisiae RM11-1a growth modifiers, primary screen, strain RM11-1a, OD600, basal, 24 h (AID 1177); conditions: OD600, 24 h, higher = more signal, called active from +8 up or from −8 down;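 note: cultures grown under basal conditions with no added stressor; test concentration not given here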
[7] = E. coli acrAB mutant growth effects, primary screen, E. coli filamentation inducers, strain DRC39, OD650, 24 h (AID 1178); conditions: higher = more signal, called active from +8 up or from −8 down;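 note: growth measured as culture turbidity by optical density at 650 nm; test concentration not given here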
[8] = E. coli acrAB mutant growth effects, primary screen, E. coli filamentation inducers, strain DRC39, OD650, 48 h (AID 1179);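 note: screen aims at cell division blockers that make cells filament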; conditions: E. coli DRC39 delta-acrAB growth, higher = more signal, called active from +8 up or from −8 down
[9] = RPMI8226 myeloma cell viability, profiling panel, resazurin fluorescence, basal, 24 h, PK04 Diversity Set (AID 1180); conditions: higher = more signal;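 note: RPMI8826 multiple myeloma cell line at 5000 cells per well; test concentration not given here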
[10] = biological target: E3 ubiquitin-protein ligase XIAP (Homo sapiens) (UniProt P98170); assay: XIAP binders, primary screen, biophysical, small-molecule microarray, fluorescence 635 nm (AID 1181); conditions: small-molecule microarray binding, higher = more signal;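 note: score merges 667 nm emission and signal to noise over triplicate slides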
E3 ubiquitin-protein ligase XIAP (Homo sapiens), sequence (P98170 whole entry, looked up): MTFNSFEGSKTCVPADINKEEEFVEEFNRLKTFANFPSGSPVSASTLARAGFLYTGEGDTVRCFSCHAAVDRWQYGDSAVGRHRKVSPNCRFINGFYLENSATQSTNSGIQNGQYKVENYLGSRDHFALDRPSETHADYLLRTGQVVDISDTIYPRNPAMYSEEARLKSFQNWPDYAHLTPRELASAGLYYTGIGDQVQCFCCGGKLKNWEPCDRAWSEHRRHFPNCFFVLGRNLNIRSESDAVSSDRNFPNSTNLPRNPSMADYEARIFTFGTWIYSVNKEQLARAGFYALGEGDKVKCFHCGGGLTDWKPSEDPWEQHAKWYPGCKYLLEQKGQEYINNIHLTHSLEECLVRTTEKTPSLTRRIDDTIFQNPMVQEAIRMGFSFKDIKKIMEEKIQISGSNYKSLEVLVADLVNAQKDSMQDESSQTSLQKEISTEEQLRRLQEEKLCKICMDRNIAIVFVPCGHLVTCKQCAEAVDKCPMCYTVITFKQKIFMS

| Structure (SMILES) | z-score [1] | z-score [2] | z-score [3] | composite z-score [4] | z-score [5] | z-score [6] | z-score [7] | z-score [8] | z-score [9] | composite z-score [10] |
| --- | --- | --- | --- | --- | --- | --- | --- | --- | --- | --- |
| CC(C)(C)N1CC=CC23O[C@@H]4C=CCOC(=O)[C@@H]4[C@H]2C(=O)N(CCCO)[C@@H]3C1=O (stereo not given in full) | -0.922 | 0.114 (inactive) | -1.27 (inactive) | -0.257 (inactive) | -0.317 (inactive) | 0.297 (inactive) | -1.04 (inactive) | -0.955 (inactive) | -0.808 | 0.55 |
| C=CCN1C(=O)[C@@]2(O[C@@H](CCO)[C@H]([Si](C)(C)c3ccc(OC)cc3)[C@H]2C)c2cc(N3C(=O)c4ccccc4Oc4ccccc43)ccc21 | -6.08 | -0.0065 (inactive) | -8.62 (active) | 0.614 (inactive) | 1.95 (inactive) | 3.35 (inactive) | 2.24 (inactive) | 1.9 (inactive) | -6.24 | -0.172 |
| C=C(CCCC)/C(=C/C[C@@H](OC(C)=O)c1ccc(CO)o1)c1cc(C(=O)OC)ccc1OC | -0.345 | -1.63 (inactive) | -0.493 (inactive) | -2.63 (inactive) | 1.23 (inactive) | 0.0168 (inactive) | -0.122 (inactive) | -0.194 (inactive) | 0.0716 | -0.0367 |
| CC(=O)n1cc(C(O)C2C=CC3C(=O)N(c4ccccc4)C(=O)C3N2Nc2ccccc2)c2ccccc21 (stereo not given) | -1.51 | -3.18 (inactive) | -2.12 (inactive) | 0.342 (inactive) | 0.807 (inactive) | 0.127 (inactive) | -0.0484 (inactive) | -0.602 (inactive) | -1.76 | 0.0297 |
| C#CCNC(=O)[C@H](Cc1ccccc1)NC(=O)[C@@H](N=[N+]=[N-])C(C)C | 0.664 | -1.19 (inactive) | 0.633 (inactive) | -0.635 (inactive) | -0.24 (inactive) | -0.597 (inactive) | 0.713 (inactive) | 0.626 (inactive) | 0.816 | 0.117 |
| C=CCNC(=O)[C@@H]1[C@H]2C(=O)O[C@H](c3ccccc3)[C@H](c3ccccc3)N2[C@H](c2ccc(OCCO)cc2)[C@@]12C(=O)N(C(=O)OCCOC)c1ccc(C#CC3=CCCCC3)cc12 | -0.344 | 1.83 (inactive) | -0.897 (inactive) | -1.47 (inactive) | 2.17 (inactive) | 2.57 (inactive) | -0.713 (inactive) | -0.206 (inactive) | -1.66 | -0.426 |
| CC(C)C(O)C1C=CC2C(=O)N(C)C(=O)C2N1Nc1ccccc1 (stereo not given) | -0.0778 | -0.411 (inactive) | -0.84 (inactive) | -0.482 (inactive) | 0.931 (inactive) | 0.0222 (inactive) | -0.219 (inactive) | -0.434 (inactive) | -1.29 | 0.0159 |
| CC(C)(C)OC(=O)CC[C@]1(C(=O)O)N=C(c2ccc(OCCCO)cc2)O[C@H]1c1ccccc1 | 1.29 | -0.739 (inactive) | 0.904 (inactive) | -14.3 (active) | -0.76 (inactive) | -0.279 (inactive) | 0.419 (inactive) | 1.3 (inactive) | 1.65 | -0.0594 |
| C=C(CCCC)/C(=C/C[C@@H](OC(=O)c1ccncc1)c1cccc(OCCO)c1)c1cnc2ccccc2c1 | 0.0976 | -1.17 (inactive) | -0.369 (inactive) | -2.5 (inactive) | 2.24 (inactive) | 0.264 (inactive) | 0.879 (inactive) | 0.357 (inactive) | 0.0765 | -0.0261 |
| CCOC(=O)C[C@H]1[C@H](OC(=O)Cc2ccc3c(c2)OCO3)[C@@H](NC(=O)C2CCCCC2)c2cc(OCCCO)ccc2N1C(=O)c1ccc2ccccc2n1 | 0.306 | -1.65 (inactive) | 0.773 (inactive) | -3.08 (inactive) | -1.93 (inactive) | 0.133 (inactive) | 0.777 (inactive) | 0.259 (inactive) | -0.338 | 0.302 |
| CCCCN1CC=CC23O[C@@H]4/C=C\CCC(C)OC(=O)C4[C@H]2C(=O)N(CCCCCCO)[C@@H]3C1=O (stereo not given in full) | 0.634 | 0.14 (inactive) | 0.234 (inactive) | -0.524 (inactive) | 0.109 (inactive) | 0.432 (inactive) | 0.666 (inactive) | 0.544 (inactive) | 0.981 | 0.0081 |
| Cc1ccc(S[C@]2(C(=O)NC3CC3)CC(=O)N(Cc3ccccc3Cl)[C@@H]2c2ccc(CO)cc2I)cc1 | -0.451 | -4.44 (inactive) | -3.72 (inactive) | -2.13 (inactive) | 0.348 (inactive) | -0.526 (inactive) | 0.17 (inactive) | 0.932 (inactive) | -1.61 | -0.0118 |
| COc1ccc([Si](C)(C)[C@H]2[C@H](CC(=O)N3Cc4ccccc4C[C@H]3CO)O[C@@]3(C(=O)N(Cc4cccc(N5CCCCC5=O)c4)c4ccccc43)[C@@H]2C)cc1 | -0.376 | -0.704 (inactive) | -2.39 (inactive) | -0.614 (inactive) | 1.42 (inactive) | 0.662 (inactive) | -0.235 (inactive) | -0.435 (inactive) | -1.74 | 0.208 |
| CC(C)CNC(=O)[C@@H]1c2ccccc2C(=O)N(Cc2cc(F)cc(C(F)(F)F)c2)[C@H]1c1ccc(CO)cc1 | 0.564 | -0.874 (inactive) | 0.895 (inactive) | 0.369 (inactive) | 0.801 (inactive) | -0.604 (inactive) | 1.84 (inactive) | 1.42 (inactive) | 1.16 | 0.0651 |
| CCOC(=O)C[C@H]1[C@H](OC(=O)c2ccc(-c3ccccc3)cc2)[C@@H](NC(=O)c2ccc3ccccc3c2)c2cc(OCCCO)ccc2N1C(=O)c1ccc2ccccc2n1 | -0.138 | -0.158 (inactive) | 0.175 (inactive) | -0.746 (inactive) | 0.927 (inactive) | -0.736 (inactive) | -0.936 (inactive) | -0.808 (inactive) | -0.152 | -0.394 |
| CCOC(=O)C[C@H]1[C@H](OC(=O)Cc2ccc3c(c2)OCO3)[C@@H](NC(=O)Cc2ccc(OC)cc2)c2cc(OCCCO)ccc2N1C(=O)c1ccccc1 | -0.174 | -0.0578 (inactive) | -0.727 (inactive) | 0.0225 (inactive) | -0.218 (inactive) | 0.42 (inactive) | -0.296 (inactive) | 0.386 (inactive) | 0.66 | -0.406 |
| COCCOC(=O)N1C(=O)[C@@]2(c3cc(C#Cc4ccc(OC)cc4)ccc31)[C@H](C(=O)N1CCN(c3ncccn3)CC1)[C@H]1C(=O)O[C@H](c3ccccc3)[C@H](c3ccccc3)N1[C@@H]2c1ccccc1OCCO | 0.205 | 2.91 (inactive) | -0.353 (inactive) | 0.27 (inactive) | 3.8 (inactive) | 4.28 (inactive) | -0.269 (inactive) | 0.188 (inactive) | 0.35 | -0.0928 |
| O=c1cccc(-c2ccc(C(F)(F)F)cc2)o1 | -0.0559 | -9.38 (active) | 0.0889 (inactive) | -0.723 (inactive) | 0.0767 (inactive) | -0.962 (inactive) | -0.865 (inactive) | -0.325 (inactive) | 0.263 | 0.0535 |
| CC(C)c1ccc(NN2C(C(O)c3ccco3)C=CC3C(=O)N(c4ccccc4)C(=O)C32)cc1 (stereo not given) | -0.517 | -2.51 (inactive) | -1.23 (inactive) | 0.325 (inactive) | 1.07 (inactive) | 0.921 (inactive) | -0.609 (inactive) | 0.245 (inactive) | -0.695 | -0.0026 |
| C=C(CCCC)C(=O)CC[C@@H](OC(=O)c1ccccc1-c1ccccc1C(=O)O)c1cccc(OCCO)c1 | -0.269 | -1.46 (inactive) | -0.348 (inactive) | -0.556 (inactive) | 0.543 (inactive) | 0.134 (inactive) | -0.285 (inactive) | -0.549 (inactive) | -0.301 | -0.23 |
| O=C1c2ccccc2[C@](Cc2ccccc2I)(C(=O)NCc2ccccc2)[C@H](c2ccc(CO)cc2)N1C1CCCCC1 | -0.176 | -0.453 (inactive) | 0.485 (inactive) | -0.567 (inactive) | 0.214 (inactive) | -0.871 (inactive) | 0.852 (inactive) | -0.14 (inactive) | 0.489 | 0.182 |
| COc1ccccc1CN1C(=O)c2ccccc2[C@](Cc2ccccc2I)(C(=O)NC(C)C)[C@@H]1c1ccc(CO)cc1 | 0.985 | -0.601 (inactive) | -0.577 (inactive) | -2.47 (inactive) | -0.379 (inactive) | 0.862 (inactive) | 1.05 (inactive) | 1.01 (inactive) | -0.305 | -0.253 |
| Cc1ccc(F)cc1S(=O)(=O)N[C@@H]1CCN(Cc2ccc(Oc3ccccc3)cc2)C1 | -0.971 | -17.3 (active) | -0.627 (inactive) | 0.255 (inactive) | -0.177 (inactive) | -9.2 (active) | -5.2 (inactive) | -4.66 (inactive) | -0.942 | -0.13 |
| O=C1OCCC=C[C@H]2OC34C=CCN(c5ccc(Cl)cc5)C(=O)[C@H]3N(CCCCCO)C(=O)[C@@H]4C12 (stereo not given in full) | 1.25 | -0.508 (inactive) | 0.89 (inactive) | -0.417 (inactive) | -0.525 (inactive) | -0.429 (inactive) | 1.68 (inactive) | 1.83 (inactive) | 0.599 | 0.23 |
| Cc1ccc(S[C@]2(C(=O)O)CC(=O)N(Cc3ccccc3Cl)[C@@H]2c2ccc(CO)cc2)cc1 | -0.739 | -0.399 (inactive) | -0.465 (inactive) | 0.0962 (inactive) | 1.42 (inactive) | 0.573 (inactive) | 0.21 (inactive) | 0.224 (inactive) | 0.148 | -0.0749 |
| COc1ccc(C(O)C2C=CC3C(=O)N(C)C(=O)C3N2N2CCCCC2)cc1 (stereo not given) | -0.197 | 0.381 (inactive) | -0.8 (inactive) | 0.0624 (inactive) | 0.49 (inactive) | -0.378 (inactive) | -0.584 (inactive) | -0.858 (inactive) | -0.267 | 0.0728 |

— PubChem BioAssay
